# Bioassay records deposited in PubChem BioAssay by National Center for Advancing Translational Sciences (NCATS).
# Pf growth 96h: P. falciparum growth inhibition at 96 hour, primary screen for plastid delayed-death inhibitors. Potency, µM (highest dose often 28.7 µM), for the others: at the highest dose activity change, negative = inhibition, hits mostly inhibitors. AID 504834. P. falciparum luciferase reporter growth, 96 h. 6.9% of 320,000 active; note: potency is the fitted concentration of half-maximal effect; % is set by controls: 0 for no effect and ±100 for the full control effect
#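 P. falciparum expressing integrated firefly luciferase, in erythrocytes at 2% hematocrit, 0.05% parasitemia, incubated with compounds 96 h at 37 C, 5% CO2. Growth inhibition read as loss of luminescence; two-generation exposure targets delayed-death apicoplast inhibitors.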
# Pf growth 48h: P. falciparum growth inhibition at 48 hours (one generation); P. falciparum luciferase growth in erythrocytes, 48 h; Potency, µM (doses to about 28.7 µM), for inactives: at the top dose activity change, negative = inhibition, hits mostly inhibitors; 5.9% of 310,000 active; note: potency is the fitted concentration of half-maximal effect; % is set by controls: 0 for no effect and ±100 for the full control effect
#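 Parasite viability was followed by luminescence of a genomically integrated firefly luciferase. Cultures held 0.1% parasitemia at 2% hematocrit (final), incubated under 5% CO2 at 37 C.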
# SARS PLP yeast: inhibitors of SARS-CoV papain-like protease in yeast. 0.19% of 330,000 active. Potency, µM (doses to about 32.9 µM), for the others: at the highest dose activity, positive = growth rescue, most hits filed as activators. S. cerevisiae expressing SARS-CoV PLpro, growth rescue; calls by dose curve; note: potency is the fitted concentration of half-maximal effect; 0% is about no effect; nearly all actives have a fitted effect of over 55% in size
# AMA1-RON2 inh: disrupts binding of P. falciparum AMA1 to RON2 | AlphaScreen AMA1-biotinylated RON2 peptide binding | Potency, µM (titrated, usually from 58.2 µM), for inactives: top-dose activity change, negative = inhibition, usual class: inhibitors | 0.2% of 360,000 active;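 note: potency is the fitted concentration of half-maximal effect; 0% = vehicle wells and -100% = peptide control; nearly all actives have a fitted effect of over 45% in size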
#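 AMA1 (3D7) with his tag at 25 nM final met compounds first, then biotinylated RON2 peptide at 25 nM; detection used donor plus acceptor beads, 10 µg/mL apiece, read by AlphaScreen after 30 min at room temperature.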
# Shiga inhibitor: inhibitors of Shiga toxin in Vero cells; AID 2315; inhibition, % at 38.7 µM; 9.2% of 290,000 active; Vero cells, Shiga toxin protein synthesis inhibition reporter; in the data active = inhibition mostly above about 28%, no sharp cut-off; inactive = mostly below about 43%; note: 0% is about no effect
# Cycloheximide cs: affects cycloheximide protein synthesis inhibition readout, counter-screen; cell reporter, cycloheximide protein synthesis inhibition counterscreen; 12% of 300,000 active; AID 2314; max response, %; in the data active = max response mostly above about 13%, no sharp cut-off; inactive = mostly below about 14%; note: read at 38.3 µM for the half of the compounds with a filed dose; 0% is about no effect
# An asterisk follows results filed as active; ? = inconclusive; . = no result shown; + = active, no number; [ ] = dose if it differs, or a comment. Hits are enriched below; roughly 19% of the tested compounds scored in any of these assays. Unless noted, calls come from the whole dose curve; as a rule, active = well fitted curve in the direction sought with a large enough effect; inconclusive = small, poorly fitted or top-dose-only effect, or another doubt; inactive = no such curve, though single readings can be large; an effect the other way counts as inactive or inconclusive.
SMILES,Pf growth 96h,Pf growth 48h,SARS PLP yeast,AMA1-RON2 inh,Shiga inhibitor,Cycloheximide cs
CC(=O)NCCNC(=O)CCNC(=O)c1ccc(Cl)cc1,1%,.,5%,16%,-11,-4
CCCCn1nnc(NC(=O)c2ccc(-c3cccc([N+](=O)[O-])c3)o2)n1,66%,1%,-1%,.,20,16
O=[N+]([O-])c1cc(S(=O)(=O)C(F)(F)F)ccc1NCC1CCCO1 (centres undefined),6%,20%,1%,-13%,32*,12
C[n+]1cccc(C(=O)NNC(=O)C23CC4CC(CC(C4)C2)C3)c1,45%,28%,3%,-13%,-18,8
O=C(NC1CCCCC1)NC1CC2CCCC(C1)N2C1CCCC1 (centres undefined),13µM*,2%,2%,-5%,-12,-3
CCc1ccc(CN2CCC(N3CCC(C(=O)N4CCCC4)CC3)CC2)o1,-3%,2%,1%,-1%,-9,1
Cc1ccc(C(=O)Nc2scc(-c3ccccc3)c2C(=O)O)o1,21%,18%,2%,-5%,35,14*
COc1cc(C(=S)N2CCCCC2)ccc1OCC(=O)Nc1ccccc1Cl,0%,-16%[5.75 µM],0%,-10%,8,-5
CCc1cccc(CC)c1NC(=O)CSc1nnc(C2CC2)n1C,-1%,7%,-2%,2%,-6,-4
O=C(O)Cn1cc(/C=C2\C(=O)NC(=O)N(c3ccc(Cl)cc3)C2=O)c2ccccc21,23%,?,3%,-2%,-5,-3
O=C(Nc1ccccc1)Nc1c(F)cccc1F,77%,41%,0%,-22%,43*,41*
O=C(N/N=C/c1cccc([N+](=O)[O-])c1)c1cnccn1,-13%,17%,-13%,85%,+,16
CC1CCN(S(=O)(=O)c2ccc3c(c2)N(CC(=O)NCCN2C(C)CCCC2C)C(=O)CS3)CC1 (centres undefined),82%,?,1%,-10%,-5,1
CCS(=O)(=O)c1ccc2oc(Nc3ccccc3Cl)nc2c1,299%,208%,-5%,0%,80*,45*
COc1cccc(/C=N/NC(=O)c2cnccn2)c1,0%,37%,2%,8%[2.32 µM],86*,75*
CCCCC(CC)CO (centres undefined),.,.,5%,17%,.,.
NC(=O)Cn1cc(/C=N/NC(=O)c2ccc(Cn3cc(Cl)cn3)o2)c(-c2ccccc2)n1,-18%,4%,3%,5%,-4,7
Cn1cc(Br)c(C(=O)N/N=C/c2cc3c(cc2Cl)OCO3)n1,99%,72%,-11%,-7%,55,24*
COC(=O)c1sccc1-n1cccc1C(=O)NCc1ccccc1,?,-11%,3%,0%,-23,1
CCOC(=O)C1(CCc2ccccc2)CCN(Cc2c(O)cccc2OC)CC1,31%,0.26µM*,-1%,-10%,-11,1
C#CCOCCOCCOCCNc1nc(N2CCN(C(=O)[C@H](Cc3ccc(O)cc3)n3cc([C@@H](N)C(C)CC)nn3)CC2)nc(N2CCN(C(=O)[C@H](Cc3cc4ccccc4[nH]3)n3cc([C@@H](N)CC(C)C)nn3)CC2)n1 (some centres undefined),?,2.9µM*,-1%,-29%,-14,-3
O=C1C2CC=CCC2C(=O)N1c1ccc(NCCc2ccc(Cl)cc2)c([N+](=O)[O-])c1 (centres undefined),323%,2%,-6%,-7%,6,-3
O=c1cc(Nc2ccc3c(c2)OCCO3)[nH]c(=O)n1C1CCCCC1,36%,2.1µM*,6%,0%,23*,3
O=C(CN(C1CCCCC1)C1CCCCC1)N1CCc2ccccc2C1,13µM*,.,6%,-15%,3,1
Cc1ccc(NC(=O)CN2C(=O)S/C(=C\c3cc(C)n(C)c3C)C2=O)cc1,-17%,2%,3%,-9%,30,12
SMILES,Pf growth 96h,Pf growth 48h,SARS PLP yeast,AMA1-RON2 inh,Shiga inhibitor,Cycloheximide cs
CC(C)NC(=NCc1ccc(Cl)cc1Cl)Nc1ccccc1,?,.,-1%,-1%,-9,-4
CCCc1cc(C(=O)NCc2ccc(OC)cc2)no1,46%,.,6%,4%,77*,21*
CC(C)(C)NC(=O)C(c1cccs1)N(CC1CCCO1)C(=O)c1ccc(-c2ccccc2)[nH]1 (centres undefined),478%,13µM*,7%,?,3,7
O=[N+]([O-])c1cccnc1Oc1ccc(OCc2ccccc2)cc1,-18%,.,-2%,-9%,61*,63*
CC(C)(C)OC(=O)N1CCC[C@H]1c1nnc(SCc2ccccc2)o1,12µM*,?,1%,-19%,5,5
CCOc1ccc(NC(=O)c2ccc3snnc3c2)cc1,-15%,58%,-2%,-4%,43*,26
COc1ccc(C2C(C(=O)NCCCN3CCOCC3)c3ccccc3C(=O)N2c2ccc(OC)cc2)cc1 (centres undefined),11%,-11%,-2%,2%,-4,1
O=C(CNc1cccc2ccccc12)N/N=C/c1ccc[nH]1,-3%,9%,0%,48%,26,-1
N#CCN1CCN(CC(=O)Nc2ccc(OCc3ccccc3)cc2)CC1,?,19%,0%,14%,-22,23*
CCN(CC)S(=O)(=O)c1ccc(N2CCOCC2)c(NC(=O)c2ccc(N3CCCC3=O)cc2)c1,15µM*,7.4µM*,0%,4%,.,.
Cc1nc2cc(-c3ccc(Cl)cc3)nn2c(C)c1CCC(=O)NC(C)c1ccc2c(c1)OCCO2 (centres undefined),?,?,-52%,-9%,-15,1
CNC(=O)COc1coc(CN2CCN(c3cccc(Cl)c3)CC2)cc1=O,8%,-11%,2%,3%,-4,-2
COc1ccc(C(C(=O)NC2CCCCC2)N(Cc2cccnc2)C(=O)c2snc(C(N)=O)c2N)cc1 (centres undefined),59%,?,-2%,-8%,-12,-3
O=C(Nc1ccc(Cl)cc1Cl)C1=Cc2ccccc2OC1,134%,.,-1%,12%,68*,54*
COc1cc(CNc2ccc3c(c2)CCC3)cc(OC)c1O,10%,25%,4%,?,63*,30*
Cc1cc(C)n(-c2nnc(C)n2NS(=O)(=O)c2ccc(F)cc2)n1,?,29%,1%,-14%,-22,12
O=C(c1ccc([N+](=O)[O-])s1)N1CCN(c2ncccn2)CC1,.,.,.,1%,.,.
Nc1c(C(=O)Nc2ccccc2)sc2nc(-c3cccnc3)ccc12,32%,29%,7%,.,70*,49*
CCOC(=O)C1=C(CN2CCCCC2)NC(=O)NC1c1cc(C)ccc1C (centres undefined),0%,.,3%,-1%,-5,-2
COc1ccc(/C=C2/CCC(CN3CCOCC3)C2=O)cc1 (centres undefined),.,.,.,-4%,.,.
CN1CCCC(OC(=O)c2ccccc2Br)C1 (centres undefined),-10%,36%,-1%,-3%,14,7
Cc1ccc(C(=O)NCCN2CCC(n3c(=O)[nH]c4ccccc43)CC2)cc1C,.,.,.,10%,.,.
